Results taken from ChEMBL document CHEMBL1157539, “Thousands of chemical starting points for antimalarial lead identification” (Nature, 2010).

What follows are molecules tested on Plasmodium falciparum (assay: GSK_TCMDC: Inhibition of Plasmodium falciparum 3D7 in whole red blood cells, using parasite LDH activity as an index of growth. Test compounds present at 2uM).
Format: functional
`COc1cc(-c2cc3cc(Cl)c(Cl)cc3[nH]2)ccc1C(=O)NC1CCN(Cc2ccccc2)CC1.O=C(O)C(F)(F)F` was tested, and the Inhibition was 100%. For `CC(C)(C)NCCN(Cc1ccc(-c2ccc(C(F)(F)F)cc2)cc1)C(=O)Cn1c(CCc2cccc(F)c2F)nc(=O)c2c1CCC2.O=C(O)C(O)C(O)C(=O)O`, the Inhibition was 95%. Work on `O=C(Nc1ccc([N+](=O)[O-])cc1)Nc1cc(OCC(F)(F)F)cc(OCC(F)(F)F)c1` yielded an Inhibition of 100%. Work on `O=C(O)C(F)(F)F.OCC1CCN(Cc2cccc(-c3ccc(-c4nc5cc(C(F)(F)F)ccc5[nH]4)s3)c2)CC1` yielded an Inhibition of 99%. Work on `COc1ccc(NC(=O)Nc2ccc(Nc3nc(C)cc(N4CCCC4)n3)cc2)cc1` yielded an Inhibition of 100%. `O=c1c2ccc(F)cc2sn1-c1ccc(Cl)cc1` was tested, and the Inhibition was 98%. With `CN1CCC(N2CCN(Cc3ccc(-c4cccc(-c5nc6cc(F)ccc6[nH]5)c4)cc3)CC2)CC1.O=C(O)C(F)(F)F` the Inhibition was 100%. `CCc1nc(N)nc(N)c1-c1ccc(F)c(F)c1` showed an Inhibition of 98%. `Nc1cc2c(C3CCN(CC4CCN(C(=O)/C=C/c5ccc(Cl)c(Cl)c5)CC4)CC3)c[nH]c2cn1` showed an Inhibition of 100%. Molecule `CN(C)c1ccc(C2(c3ccccc3)N=C(N)N(CCCc3ccccc3)C2=O)cc1.O=C(O)C(F)(F)F` (stereo not given) has an Inhibition of 99%. Molecule `Cc1cc(-c2cccc(CNC3CCN(C)CC3)c2)ccc1S(=O)(=O)NC1CCC1.O=C(O)C(F)(F)F` has an Inhibition of 100%. `Cc1cccc2nc(-c3ccc(-c4ccc(CN5CCCCC5CO)cc4)cc3)[nH]c12.O=C(O)C(F)(F)F` (stereo not given) showed an Inhibition of 100%. In the case of `COc1ccc2nccc([C@@H](O)CN3CCC(NCc4cc5cc(Cl)ccc5[nH]4)CC3)c2c1.O=C(O)C(=O)O`, the Inhibition is reported as 99%. `Br.CN1C(=O)C(=O)N(CCCCCONC(=N)N)C1=S` was tested, and the Inhibition was 100%. For `CC(C)CN(C)Cc1ccc(-c2ccc(-c3nc4ccccc4[nH]3)s2)cc1`, the Inhibition was 97%. For `CC1(C)N=C(N)N=C(N)N1c1ccc(Oc2ccc(Cl)cc2)c(Cl)c1`, the Inhibition was 97%. For `C=CCOc1cccc2c1CCN(CCN1CCC(NC(=O)c3ccc(-c4ccc(Cl)cc4)cc3)CC1)C2`, the Inhibition was 93%. Molecule `O=[N+]([O-])c1cccc(-n2nc(NCc3ccc(Cl)cc3)nc2-c2ccc(F)c(C(F)(F)F)c2)c1` has an Inhibition of 98%. Work on `CCCNC(=O)C1CCN(C(c2ccccc2)c2ccc(Cl)c(Cl)c2)CC1` (stereo not given) yielded an Inhibition of 90%. `CCCCCCCCN1CCCN(C(=O)c2cccc(NC(=O)Nc3ccc4ccccc4c3)c2)CC1.O=C(O)C(F)(F)F` was tested, and the Inhibition was 97%. Molecule `Cl.NC(=O)c1sc(-n2cnc3ccc(OCC4CCNCC4)cc32)cc1OCc1ccccc1C(F)(F)F` has an Inhibition of 100%. Work on `CCOC(=O)C(NC(=O)Cc1ccccc1)C(C)C` (stereo not given) yielded an Inhibition of 96%. With `COc1ccc(C2CCN(CCCCNC(=O)c3ccc(NC(=O)c4ccc(Cl)cc4)cc3)CC2)c(OC)c1.Cl` the Inhibition was 100%. `CCOC(=O)CCCOc1cc(Cc2cnc(N)nc2N)cc(OC)c1OC` was tested, and the Inhibition was 97%. In the case of `CC(Oc1ccc(Cl)cc1)C(=O)Nc1cc(C(F)(F)F)ccc1N1CCOCC1` (stereo not given), the Inhibition is reported as 97%. Work on `CCOc1ccc2[nH]c(C)cc(=NN=Cc3cccc(F)c3)c2c1` yielded an Inhibition of 100%. `CC(=O)Nc1nc(C(=O)Nc2cccc(-c3cccc(-c4nc5cccc(C)c5[nH]4)c3)c2)cs1` was tested, and the Inhibition was 100%. Molecule `COCCNCc1ccc(-c2ccc(CNC3CCN(Cc4ccccc4)CC3)cc2)cc1.O=C(O)C(F)(F)F` has an Inhibition of 100%. Work on `O=C(/C=C/c1ccc(Cl)c(Cl)c1)NCCCCCN1CCC(NC(=O)Nc2ccc(Cl)c(Cl)c2)CC1` yielded an Inhibition of 100%. In the case of `COc1cc(Cc2cnc(N)nc2N)cc(OCCCCCCN2C(=O)c3ccccc3C2=O)c1OC`, the Inhibition is reported as 95%. Work on `Cc1cc2nc(-c3ccc(C(=O)NC4CCN(Cc5ccccc5)CC4)s3)[nH]c2cc1C` yielded an Inhibition of 99%. `CC(=O)N(C)C1CCN(Cc2ccc(-c3cccc(-c4nc5cc(F)ccc5[nH]4)c3)cc2)C1.O=C(O)C(F)(F)F` (stereo not given) showed an Inhibition of 100%. For `CC(C)c1ccc(NC(=O)c2ccc(C(=O)NC3CCN(Cc4ccsc4)C3)cc2)cc1.O=C(O)C(F)(F)F` (stereo not given), the Inhibition was 82%. `CCN(CC)CCN(CCN(CC)CC)c1ccc2c(c1)Sc1c(Cl)ccc(Cl)c1S2.Cl` showed an Inhibition of 98%. In the case of `O=C(O)C(F)(F)F.Oc1ccc(CCNc2nc(NCc3cccc(-c4cc(C(F)(F)F)ccc4Cl)c3)nc(N3CCNCC3)n2)cc1`, the Inhibition is reported as 90%. `CCN1CCC(N(Cc2ccc(-c3ccc(C(F)(F)F)cc3)cc2)C(=O)Cn2c(CCc3cccc(F)c3F)cc(=O)c3c2CCCC3)CC1.O=C(O)C(O)C(O)C(=O)O` showed an Inhibition of 100%. `CCN(CC)CCN(Cc1ccc(-c2ccc(C(F)(F)F)cc2)nc1)C(=O)Cn1cc(Cc2cnn(C)c2)c(=O)n2nc(-c3ccccc3)cc12.O=C(O)C(O)C(O)C(=O)O` was tested, and the Inhibition was 97%. In the case of `O=C(O)C(F)(F)F.c1cc(CN2CCN(c3ccncc3)CC2)cc(-c2cccc(-c3nc4ccccc4[nH]3)c2)c1`, the Inhibition is reported as 100%. For `COc1ccc2nc(-c3cc(-c4ccc(NC(=O)C(C)C)cc4)cnc3N)[nH]c2c1`, the Inhibition was 100%. Molecule `Cc1ccc2c(c1)NCC21CCN(C[C@@H](O)C2CCN(c3ccnc(Cl)c3)CC2)CC1C` (stereo not given in full) has an Inhibition of 87%.
